From PubChem BioAssay AID1159580 (chemical genetic matrix, 2015)
Several values for one entry are separate records, joined by “and”; a condition that tells them apart may be missing. Equal entries are not always repeated. Hit rate of the full screen: of about 5,500 compounds, about 2,000 (36%) were called active. About 18% were inconclusive and are not listed. Rule as the data show it: active = normalized growth mostly below about 0.91 (no sharp cut-off); inconclusive = no clear call, values can overlap the other calls; inactive = mostly above about 0.92. The list shows a part of the results.

Experiment: chemical genetic growth profiling, strain panel (AID 1159580);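 also: tested at 20 µM; growth read once vehicle control cultures reached saturation at 30 °C; 1 = growth at the plate median or of vehicle wells; lower values mean less growth of the strain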
Details: S. cerevisiae deletion strains, growth OD

Measured: normalized growth

CCOC(=O)C(C)(C)Oc1ccc(Cl)cc1
inactive: locus YAL013W, strain DEP1, active compounds read low 1.01 and 0.989 | locus YAL021C, strain ccr4, active compounds read low 0.996 | locus YAL026C, strain drs2, active compounds read low 0.989 | locus YAL030W, strain snc1, active compounds read low 0.976 | locus YAL040C, strain CLN3, active compounds read low 0.985 | locus YBL061C, strain skt5, active compounds read low 0.978 | locus YBR009C, strain hhf1, active compounds read low 0.982 | locus YBR021W, strain FUR4, active compounds read low 0.988 | locus YBR023C, strain chs3, active compounds read low 0.985 | locus YBR171W, strain sec66, active compounds read low 0.973 | locus YBR229C, strain ROT2, active compounds read low 1.01 | locus YBR231C, strain swc5, active compounds read low 0.977 | locus YBR279W, strain paf1, active compounds read low 0.986 | locus YCL011C, strain gbp2, active compounds read low 0.991 | locus YCL016C, strain dcc1, active compounds read low 0.986 | locus YCL029C, strain bik1, active compounds read low 1 | locus YCL061C, strain MRC1, active compounds read low 0.98 | locus YCL069W, strain vba3, active compounds read low 0.981 | locus YCR088W, strain abp1, active compounds read low 0.984 | locus YDL005C, strain med2, active compounds read low 0.972 | locus YDL035C, strain GPR1, active compounds read low 1.01 | locus YDL040C, strain nat1, active compounds read low 0.979 | locus YDL074C, strain BRE1, active compounds read low 1.02 | locus YDL101C, strain DUN1, active compounds read low 0.999 | locus YDL134C, strain PPH21, active compounds read low 0.999 | locus YDL185W, strain tfp1, active compounds read low 1.01 | locus YDL192W, strain arf1, active compounds read low 1.01 | locus YDR001C, strain nth1, active compounds read low 0.983 | locus YDR069C, strain doa4, active compounds read low 0.984 | locus YDR101C, strain arx1, active compounds read low 0.99 | locus YDR137W, strain rgp1, active compounds read low 0.964 | locus YDR150W, strain NUM1, active compounds read low 1 | locus YDR159W, strain sac3, active compounds read low 0.945 | locus YDR162C, strain NBP2, active compounds read low 1.01 | locus YDR195W, strain ref2 0.954 | locus YDR297W, strain sur2, active compounds read low 0.982 | locus YDR318W, strain mcm21, active compounds read low 1 | locus YDR334W, strain swr1, active compounds read low 0.987 | locus YDR335W, strain msn5, active compounds read low 0.986 | locus YDR388W, active compounds read low 0.995 | locus YDR392W, strain spt3, active compounds read low 0.87 | locus YDR502C, strain sam2, active compounds read low 0.996 | locus YEL003W, strain gim4, active compounds read low 0.992 | locus YEL037C, strain rad23, active compounds read low 1.02 | locus YEL061C, strain CIN8 (second series), active compounds read low 0.981 | locus YEL061C, strain CIN8, active compounds read low 1.01 | locus YER002W, strain NOP16, active compounds read low 0.998 | locus YER015W, strain faa2, active compounds read low 0.971 | locus YER016W, strain bim1, active compounds read low 0.984 | locus YER110C, active compounds read low 0.992 | locus YER111C, strain swi4, active compounds read low 0.985 | locus YER155C, strain BEM2 (second series), active compounds read low 0.922 | locus YER155C, strain BEM2, active compounds read low 1 | locus YER167W, strain BCK2, active compounds read low 0.998 | locus YFR010W, strain ubp6, active compounds read low 1.01 | locus YGL078C, strain dbp3, active compounds read low 1.01 | locus YGL086W, strain mad1, active compounds read low 1 | locus YGL167C, strain pmr1, active compounds read low 0.975 | locus YGL173C, strain kem1, active compounds read low 0.984 | locus YGL227W, strain vid30, active compounds read low 0.975 | locus YGL240W, strain doc1, active compounds read low 0.949 | locus YGL248W, strain PDE1, active compounds read low 1.01 | locus YGL253W, strain hxk2, active compounds read low 1 | locus YGR078C, strain PAC10, active compounds read low 1.02 | locus YGR135W, strain pre9, active compounds read low 1 | locus YGR252W, strain gcn5, active compounds read low 0.993 | locus YHR013C, strain ard1, active compounds read low 1.02 | locus YHR027C, strain rpn1, active compounds read low 0.986 | locus YHR030C, strain SLT2, active compounds read low 1.01 and 0.939 | locus YHR079C, strain IRE1 (second series), active compounds read low 1 | locus YHR079C, strain IRE1, active compounds read low 0.946 | locus YHR094C, strain hxt1, active compounds read low 0.993 | locus YHR129C, strain ARP1, active compounds read low 1 | locus YHR142W, strain chs7, active compounds read low 0.993 | locus YHR200W, strain rpn10, active compounds read low 1 | locus YIL066C, strain RNR3, active compounds read low 1.01 | locus YIL073C, strain SPO22, active compounds read low 1.02 | locus YIL125W, strain kgd1, active compounds read low 0.998 | locus YIR030C, strain dcg1, active compounds read low 0.994 | locus YJL092W, strain hpr5, active compounds read low 0.978 | locus YJL095W, strain BCK1 (second series), active compounds read low 0.985 | locus YJL095W, strain BCK1, active compounds read low 0.986 and 0.943 | locus YJL115W, strain asf1, active compounds read low 0.965 | locus YJL129C, strain trk1, active compounds read low 0.973 | locus YJL134W, strain LCB3, active compounds read low 1 | locus YJL154C, strain vps35, active compounds read low 0.992 | locus YJL164C, strain tpk1, active compounds read low 0.985 | locus YJL166W, strain qcr8, active compounds read low 0.978 | locus YJL168C, strain set2, active compounds read low 0.997 | locus YJL187C, strain SWE1 (second series), active compounds read low 1.01 | locus YJL187C, strain SWE1, active compounds read low 0.97 | locus YJR043C, strain POL32, active compounds read low 1 | locus YJR066W, strain TOR1, active compounds read low 0.943
